The values below come from the supplement of paper PMC11172423.

Assay [1] relates to Falciformispora senegalensis CBS197.79. Briefly: growth relative to untreated control; higher = less inhibition, active = 20 or less. The essentials: (§1)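 Growth was expressed as metabolic activity relative to the untreated growth control, with both corrected using a blank of medium plus dye. Hyphal fragments of M. mycetomatis MM55 or F. senegalensis CBS197.79 were suspended to 68–72% transmission at 660 nm in colourless RPMI 1640 containing L-glutamine and MOPS. In 96-well plates they were exposed to compound at 100 or 25 µM for 7 days at 37 °C, and viability was read with MTS (2 h, 490 nm) or resazurin (600 nm).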

In assay [2] the test system is Madurella mycetomatis MM55. The assay is described as above. The essentials: as §1

A number with no mark means an inactive call.

Take `Cc1cc(C(=O)N2CCOc3c(cc(-c4csc5ccccc45)cc3OCCc3ccccn3)C2)n(C)n1`: the growth in assay [1] (25 µM) was 90.1%; in assay [1] (100 µM), 91.1%; in assay [2] (25 µM), 5.62% (active); in assay [2] (100 µM), 87.7%.

In the case of `CC(C)C[C@H](NC(=O)[C@@H](NC(=O)c1cccc(-c2ccccc2)n1)[C@@H](C)O)B(O)O`, the growth is 102% in assay [1] (25 µM), 99% in assay [1] (100 µM), 99.4% in assay [2] (25 µM) and 88.5% in assay [2] (100 µM).

Regarding `O[C@@H](c1cc(C(F)(F)F)nc2c(C(F)(F)F)cccc12)[C@H]1CCCCN1`, the growth is 8.55% (active) in assay [1] (25 µM), 14.8% (active) in assay [1] (100 µM), 5.4% (active) in assay [2] (25 µM) and 4.2% (active) in assay [2] (100 µM).

With `Cc1ccccc1-c1noc(-c2ccccc2)n1`, the growth in assay [1] (25 µM) was 92.9%; in assay [1] (100 µM), 86.5%; in assay [2] (25 µM) it was 93.4%; in assay [2] (100 µM), 60.5%.

`O=C(Nc1cccc(-c2cc3nc(Nc4ccc(N5CCOCC5)cc4)ncc3[nH]2)c1)C1CC1`: the growth in assay [1] (25 µM) was 89.7%; in assay [1] (100 µM) it was 85.2%; in assay [2] (25 µM), 78.9%; in assay [2] (100 µM) it was 72.6%.

With `O=C(NC1(CO)CCOCC1)c1cc2ccc(C(F)(F)F)cc2[nH]1`, the growth is 89.7% in assay [1] (25 µM), 82.1% in assay [1] (100 µM), 83.9% in assay [2] (25 µM) and 72.9% in assay [2] (100 µM).

Take `CC[C@H](C)[C@H]1O[C@]2(CC[C@@H]1C)C[C@@H]1C[C@@H](C/C=C(\C)[C@@H](O[C@H]3C[C@H](OC)[C@@H](O[C@H]4C[C@H](OC)[C@@H](O)[C@H](C)O4)[C@H](C)O3)[C@@H](C)/C=C/C=C3\CO[C@@H]4[C@H](O)C(C)=C[C@@H](C(=O)O1)[C@]34O)O2`: the growth in assay [1] (25 µM) is 90.2%; in assay [1] (100 µM), 91.2%; in assay [2] (25 µM) it was 95.8%; in assay [2] (100 µM) it was 112%.

In the case of `CC(CN1c2ccccc2Sc2ccccc21)N(C)C` (stereo unspecified), the growth in assay [1] (25 µM) was 102%; in assay [1] (100 µM) it was 12.8% (active); in assay [2] (25 µM), 77.8%; in assay [2] (100 µM) it was 3.58% (active).

For `CN(C)c1ncc2nc(Nc3cc(Cl)cc(C(F)(F)F)c3)n(C3CCNCC3)c2n1`, the growth is 102% in assay [1] (25 µM), 99.5% in assay [1] (100 µM), 86.2% in assay [2] (25 µM) and 5.43% (active) in assay [2] (100 µM).

For the compound `CC(C)CN(C[C@@H](O)[C@H](Cc1ccccc1)NC(=O)O[C@H]1CO[C@H]2OCC[C@H]21)S(=O)(=O)c1ccc(N)cc1`, the growth in assay [1] (25 µM) was 97.7%; in assay [1] (100 µM) it was 101%; in assay [2] (25 µM), 130%; in assay [2] (100 µM), 90.5%.

Take `COc1ccc(-n2nc(C)c3c2NC(=O)CC3c2ccccc2OCc2ccc(F)cc2)cc1` (stereo unspecified): the growth in assay [1] (25 µM) is 82.5%; in assay [1] (100 µM) it was 77.9%; in assay [2] (25 µM), 41.5%; in assay [2] (100 µM), 52.4%.

`CCS(=O)(=O)N1CC(CC#N)(n2cc(-c3ncnc4[nH]ccc34)cn2)C1`: the growth in assay [1] (25 µM) was 102%; in assay [1] (100 µM), 104%; in assay [2] (25 µM) it was 94.3%; in assay [2] (100 µM), 80.3%.

As to `CCOc1ccc(C=C2NCCc3cc(OCC)c(OCC)cc32)cc1OCC`, the growth was 112% in assay [1] (25 µM), 106% in assay [1] (100 µM), 73.2% in assay [2] (25 µM) and 48% in assay [2] (100 µM).

As to `Cc1nn(-c2cccc(Cl)c2)c2c1C(C(=O)c1ccc3c(c1)OCO3)CC(=O)N2` (stereo unspecified), the growth was 87.3% in assay [1] (25 µM), 91.7% in assay [1] (100 µM), 68.8% in assay [2] (25 µM) and 88.3% in assay [2] (100 µM).

Take `O=C(O)c1ccc2c(c1)nc(Nc1cccc(Cl)c1)c1ccncc12`: the growth was 97.2% in assay [1] (25 µM), 97.3% in assay [1] (100 µM), 125% in assay [2] (25 µM) and 78.1% in assay [2] (100 µM).

For `CC(C)(C)c1nn(-c2ccc(Cl)cc2)c2[nH]c(=O)c(CNCc3ccc4c(c3)OCO4)cc12`, the growth is 72.1% in assay [1] (25 µM), 66.3% in assay [1] (100 µM), 5.51% (active) in assay [2] (25 µM) and 6.74% (active) in assay [2] (100 µM).

For the compound `CO[C@H]1C[C@@H]2CC[C@@H](C)[C@@](O)(O2)C(=O)C(=O)N2CCCC[C@H]2C(=O)O[C@H]([C@H](C)C[C@@H]2CC[C@@H](O)[C@H](OC)C2)CC(=O)[C@H](C)/C=C(\C)[C@@H](O)[C@@H](OC)C(=O)[C@H](C)C[C@H](C)/C=C/C=C/C=C/1C`, the growth in assay [1] (25 µM) is 103%; in assay [1] (100 µM), 105%; in assay [2] (25 µM) it was 120%; in assay [2] (100 µM), 69.3%.

With `CC(C)Nc1ncc2nc(Nc3cc(C(F)(F)F)cc(C(F)(F)F)c3)n(C3CCNCC3)c2n1`, the growth was 104% in assay [1] (25 µM), 107% in assay [1] (100 µM), 104% in assay [2] (25 µM) and 64.5% in assay [2] (100 µM).

With `CN(C)CCNC(=O)c1ccc(Nc2nccc(-c3ccc(Cl)c(Cl)c3)n2)cc1`, the growth in assay [1] (25 µM) was 24.5%; in assay [1] (100 µM), 43.3%; in assay [2] (25 µM), 5.83% (active); in assay [2] (100 µM) it was 4.93% (active).
